INS promoter inh = TRM-6 insulin promoter activity inhibition; TRM-6 cells (human fetal islet line), insulin promoter-eGFP reporter, imaging; reporter expression induced with tamoxifen; inhibition, % at 2 µM; actives 0.9% (n = 130,000); AID 1273;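 active means inhibition above the mean plus 3 SD, with well images judged a real hit on visual review, cut at about 60% in these data, passing the limit was not always enough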
Lmaj promast = reduces viability of Leishmania major promastigotes. resazurin fluorescence viability. inhibition, % at 10 µM. actives 9% (n = 200,000). AID 1063; in the data active means inhibition above about 50%;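 further: promastigotes grown with compound for 44 hours at 28 °C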
WT yeast gro inh = growth inhibition of WT yeast, mitochondrial fusion screen. inhibition, % at 10 µM. actives 2.1% (n = 190,000). mitochondrial fusion phenotypic screen, WT strain. AID 1362; in the data active means inhibition above about 58%; tested in S. cerevisiae
Autophagy mod = alters autophagy in cells; calls only at 10 µM (by protocol); actives 0.98% (n = 190,000); MEF GFP-LC3 puncta imaging; test concentration mostly 10 µM;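 active means percentage of spot-positive cells more than 3 SD above its plate mean, without a fluorescence outlier flag or 80% toxicity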;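 further: spot-positive cell cutoff set from DMSO-treated cells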
Insulin prom up = MIN6 insulin promoter up-regulation; MIN6 insulin promoter-GFP reporter, high-content imaging; hits give high values; z-score at 5 µM; actives 0.3% (n = 190,000);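 active means z-score above 3 at 5 µM with at least 500 cells counted in the well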
* hit, by the source's call. Shown are actives, neighbours in structure and some others; about 11% of the full set was active somewhere.

For Cc1ccc([N+](=O)[O-])c(OCCN2CCC(Cc3ccccc3)CC2)c1 the results were Lmaj promast 94.0*, WT yeast gro inh -9.0, Autophagy mod inactive and Insulin prom up -0.98.
For Cc1ccc(NS(=O)(=O)c2ccc(OCC(=O)Nc3cccc([N+](=O)[O-])c3)c(C)c2)cc1 the results were INS promoter inh 4.4, Lmaj promast 100.3* and Autophagy mod inactive.
Screening CCCCN1C(=S)NC[C@@H]1Cc1cccc2ccccc12 returned Insulin prom up -0.58.
Cn1cc(/C=C/C(=O)c2ccccc2)c2ccccc21 was read as Insulin prom up -0.51.
`CCc1nnc(NC(=O)c2cccc(C(=O)Nc3nnc(CC)s3)n2)s1` gave Lmaj promast 99.4*, WT yeast gro inh 63.1*, Autophagy mod inactive and Insulin prom up -3.78.
`CCn1c(=O)c(C(=O)Nc2nc3ccccc3[nH]2)c(O)c2ccccc21` gave INS promoter inh 11.8, Lmaj promast 32.6, WT yeast gro inh 83.9*, Autophagy mod inactive and Insulin prom up 0.35.
`O=C(O)c1ccccc1CSc1nc2ccccc2n1Cc1ccccc1C(=O)O` gave Lmaj promast -8.2, WT yeast gro inh -1.9, Autophagy mod inactive and Insulin prom up -0.34.
COc1cccc(NC(=S)N(CCc2ccc(OC)c(OC)c2)Cc2ccccn2)c1 was read as Lmaj promast 9.3, WT yeast gro inh -7.5, Autophagy mod inactive and Insulin prom up -0.24.
For COC(=O)c1c(C)nc2nonc2c1N the results were INS promoter inh -84.2, Lmaj promast -1.2, WT yeast gro inh 3.5, Autophagy mod inactive and Insulin prom up -0.22.
For CC(C)C(NS(=O)(=O)c1cccc2nsnc12)C(=O)NCc1ccco1 (configuration not stated) the results were Insulin prom up -0.11.
COc1cc(/C=N/NC(=O)COc2ccc(Cl)cc2)ccc1OS(=O)(=O)c1ccc(C)cc1 was read as INS promoter inh -13.0, Lmaj promast 98.7*, WT yeast gro inh 43.9 and Autophagy mod inactive.
Screening Cc1cc(Br)ccc1NC(=O)CN1C(=O)C2C3CC(c4ccccc4)C(C3)C2C1=O (configuration not stated) returned INS promoter inh -19.4, Lmaj promast 54.7*, WT yeast gro inh 77.8*, Autophagy mod inactive and Insulin prom up 0.64.
For Cc1nnc(C)n1/N=C/c1cc2ccccc2nc1Cl the results were Lmaj promast 18.5, WT yeast gro inh 6.5, Autophagy mod inactive and Insulin prom up 0.41.
`CCCCCc1c(C)nc(Nc2ccccc2)[nH]c1=O` gave Lmaj promast 12.6, WT yeast gro inh 2.8, Autophagy mod inactive and Insulin prom up -0.17.
Screening COc1c(O)ccc(/C=C(\C#N)c2nc3ccccc3[nH]2)c1[N+](=O)[O-] returned Lmaj promast -2.0, WT yeast gro inh -6.1, Autophagy mod inactive and Insulin prom up -0.25.
CN(C(=O)COc1ncnc2sccc12)c1ccccc1 was read as INS promoter inh 11.8, Lmaj promast 1.2, WT yeast gro inh 14.1, Autophagy mod inactive and Insulin prom up 0.09.
Screening COc1ccc(C2CC(=O)N3C(=C2C#N)SCC3(O)c2ccccc2)cc1 (configuration not stated) returned Lmaj promast 48.9, WT yeast gro inh 4.2, Autophagy mod inactive and Insulin prom up -1.35.
Screening CCOc1c(Br)cc(/C=N\NC(=O)c2ccccc2)cc1OC returned INS promoter inh -17.6, Lmaj promast 46.3, WT yeast gro inh -2.2, Autophagy mod inactive and Insulin prom up 0.29.
`O=C(C1=C[C@@H](c2ccc(Br)cc2)C[C@@H](OCc2ccc(CO)cc2)O1)N1CCN(Cc2ccc3c(c2)OCO3)CC1` gave Lmaj promast 56.4*, WT yeast gro inh 25.0, Autophagy mod inactive and Insulin prom up -0.72.
Cc1cccc(NC(=O)NC2CC3CCC(C2)N3Cc2ccco2)c1 (configuration not stated) was read as Lmaj promast 8.4, WT yeast gro inh -17.8, Autophagy mod inactive and Insulin prom up 0.05.
For O=C(C1=C[C@H](c2ccc3c(c2)OCO3)C[C@H](OCc2ccc(CO)cc2)O1)N1CCCCCCC1 the results were Lmaj promast 60.5*, WT yeast gro inh 15.6, Autophagy mod inactive and Insulin prom up -0.46.
Screening O=S(=O)(c1ccc(NC(=S)NN=C(Cc2ccccc2)Cc2ccccc2)cc1)N1CCOCC1 returned Lmaj promast 92.4*, WT yeast gro inh -6.3, Autophagy mod inactive and Insulin prom up -1.08.
`COc1ccccc1NC(=O)CSc1nc2ncccc2[nH]1` gave INS promoter inh -30.3, Lmaj promast 7.4, WT yeast gro inh 10.1, Autophagy mod inactive and Insulin prom up 0.35.
Screening Cc1cc(NS(=O)(=O)c2ccc(NC(=O)c3cc4cc(Br)ccc4oc3=O)cc2)no1 returned INS promoter inh 36.4, Lmaj promast -11.4, WT yeast gro inh 1.5, Autophagy mod inactive and Insulin prom up 0.21.
Screening CCCCCc1ccc(OCCOCCn2c[n+](C)c3ccccc32)c(CCCCC)c1 returned INS promoter inh -64.3, Lmaj promast 100.8*, WT yeast gro inh 96.5*, Autophagy mod inactive and Insulin prom up -0.17.
`O=c1[nH]c(/C(Cl)=C/c2c(F)cccc2Cl)nc2cc(Cl)ccc12` gave INS promoter inh -16.9, Lmaj promast 79.4*, WT yeast gro inh 1.5, Autophagy mod inactive and Insulin prom up 0.36.
For Cc1cc(C)cc(N(C(=O)CCC(=O)Nc2cc(C)on2)C(C(=O)NC2CCCC2)c2ccco2)c1 (configuration not stated) the results were Lmaj promast 88.5*, WT yeast gro inh -5.5, Autophagy mod inactive and Insulin prom up -0.45.
Screening COc1ccc(OC)c2c(C)cc(NCCN3CCOCC3)nc12 returned INS promoter inh -45.5, Lmaj promast 16.8, WT yeast gro inh 14.0, Autophagy mod inactive and Insulin prom up 0.62.
COc1ccc(/C=N/NC(=O)c2cccc(NC(=O)c3ccccc3Cl)c2)c(OC)c1 was read as INS promoter inh -10.0, Lmaj promast 52.8*, WT yeast gro inh 3.5 and Autophagy mod inactive.
Screening O=C(COC(=O)c1c2c(nc3ccccc13)CCCC2)Nc1ccc2c(c1)OCO2 returned Lmaj promast 59.3*, WT yeast gro inh -6.7, Autophagy mod inactive and Insulin prom up -1.81.
For O=C(Nc1ccc(S(=O)(=O)N2CCOCC2)cc1)c1ccc(CN2CCc3ccccc3C2)cc1 the results were INS promoter inh 26.7, Lmaj promast 90.6*, WT yeast gro inh -16.2, Autophagy mod inactive and Insulin prom up inconclusive.
For CC1CN(S(=O)(=O)c2cccc(-c3csc(-c4ccccc4)n3)c2)CC(C)O1 (configuration not stated) the results were INS promoter inh 6.2, Lmaj promast 97.4*, WT yeast gro inh 33.7, Autophagy mod inactive and Insulin prom up 0.25.
Screening CCCCn1cnc2c([nH]c3cc(OC)ccc32)c1=O returned INS promoter inh -34.2, Lmaj promast 1.9, WT yeast gro inh 6.0, Autophagy mod inactive and Insulin prom up -0.58.
Screening CCc1ccc(NC(=S)N(Cc2cccnc2)Cc2ccco2)cc1 returned INS promoter inh -91.7, Lmaj promast 99.7*, WT yeast gro inh 8.4, Autophagy mod inactive and Insulin prom up -0.89.
Screening Cc1ccc(C2=Nc3ccc(Br)cc3C(c3ccncc3)=NN2)cc1 returned Lmaj promast 84.9*, WT yeast gro inh 14.3 and Autophagy mod inactive.
